Cycloheximide cs: Cycloheximide Counterscreen for Small Molecule Inhibitors of Shiga Toxin | 300,000 compounds, 12% hits | max response, % | cell reporter, cycloheximide protein synthesis inhibition counterscreen; in the data active = max response mostly above about 13%, no sharp cut-off; inactive = mostly below about 14%; also: read at 38.3 µM for the half of the compounds with a filed dose; 0% is about no effect
Pf growth 96h: Primary qHTS for delayed death inhibitors of the malarial parasite plastid, 96 hour incubation. 320,000 compounds, 6.9% hits. Potency, µM (top dose mostly 28.7 µM), without a hit: at the top dose activity change, negative = inhibition, most hits filed as inhibitors. AID 504834, 2011. P. falciparum luciferase reporter growth, 96 h; also: potency is read from the fitted curve at half-maximal effect; % is scaled to controls: 0 for no effect and ±100 for the full control effect
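96 h incubation, 37 C, 5% CO2, of luciferase-reporter P. falciparum-infected RBCs (2% hematocrit, 0.05% parasitemia final) with test compounds; endpoint luminescence.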
Pf growth 48h: Primary qHTS for delayed death inhibitors of the malarial parasite plastid, 48 hour incubation; P. falciparum luciferase growth in erythrocytes, 48 h; Potency, µM (series often up to 28.7 µM), for inactives: top-dose activity change, negative = inhibition, hits mostly inhibitors; 310,000 compounds, 5.9% hits; also: potency is read from the fitted curve at half-maximal effect; % is scaled to controls: 0 for no effect and ±100 for the full control effect
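Growth was read as firefly luciferase luminescence after a 48 h, 37 C, 5% CO2 exposure of compounds to reporter-bearing P. falciparum cultures (0.1% parasitemia, 2% hematocrit final) in Albumax-supplemented RPMI 1640.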
NS1 function inh: qHTS Assay for Inhibitors of Influenza NS1 Protein Function. 270,000 compounds, 0.4% hits. Potency, µM (highest dose often 46.1 µM), for inactives: top-dose activity, positive = more growth; calls by dose curve; also: potency is read from the fitted curve at half-maximal effect; actives are rising curves; nearly all actives have a fitted effect of over 50% in size
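In this qHTS, NS1 from influenza A is expressed in budding yeast, where it slows growth. Cells are switched from glucose to 2% galactose medium (pH 6.0, -URA), treated with compound, and growth recovery is read at OD600.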
Shiga inhibitor: A qHTS for Small Molecule Inhibitors of Shiga Toxin; 290,000 compounds, 9.2% hits; inhibition, % at 38.7 µM; Vero cells, Shiga toxin protein synthesis inhibition reporter; AID 2315, 2010; in the data active = inhibition mostly above about 28%, no sharp cut-off; inactive = mostly below about 43%; also: 0% is about no effect
FBPA Giardia inh: qHTS Assay for Inhibitors of Fructose-1,6-bisphosphate Aldolase from Giardia Lamblia; purified Giardia FBPA; Potency, µM (highest dose often 59.6 µM), for inactives: at the top dose activity, negative = inhibition, usual class: inhibitors; AID 2451, 2010; 290,000 compounds, 0.71% hits; also: potency is read from the fitted curve at half-maximal effect; % is scaled to controls: 0 for no effect and ±100 for the full control effect; nearly all actives have a fitted effect of over 55% in size
Target sequence (A8B2U2 whole entry, looked up): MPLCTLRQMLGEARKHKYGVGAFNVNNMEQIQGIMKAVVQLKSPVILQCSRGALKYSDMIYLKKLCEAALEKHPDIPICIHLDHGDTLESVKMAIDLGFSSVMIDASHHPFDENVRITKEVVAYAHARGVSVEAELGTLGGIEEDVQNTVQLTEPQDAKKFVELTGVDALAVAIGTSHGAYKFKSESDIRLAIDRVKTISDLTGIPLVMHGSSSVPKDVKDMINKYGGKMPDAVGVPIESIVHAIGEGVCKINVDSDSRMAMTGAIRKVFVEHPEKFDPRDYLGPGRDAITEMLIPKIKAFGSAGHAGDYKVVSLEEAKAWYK
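40 nM FBPA preincubated 10 min at RT with compound (up to 57.5 uM final), then substrate plus GAPDH/TPI/NAD/arsenate coupling and diaphorase/resazurin added. Fluorescence read after 20 min at RT, 525/598 nm.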
Numbers without * were called inactive; i = inactive; ? = inconclusive; / = not tested or not shown; + = active, no number; ! = not confirmed by another sample; [ ] = remark or other dose. Most compounds without a hit are left out; they make up all but 21% or so of the library. Unless noted, calls follow the shape of the dose curve; as a rule, active = well fitted curve in the direction sought with a large enough effect; inconclusive = small, poorly fitted or top-dose-only effect, or another doubt; inactive = no such curve, though single readings can be large; an effect the other way counts as inactive or inconclusive.

SMILES	Cycloheximide cs	Pf growth 96h	Pf growth 48h	NS1 function inh	Shiga inhibitor	FBPA Giardia inh
CCc1ccc(C(=O)C(C)OC(=O)CNS(=O)(=O)c2ccc(C)cc2)cc1 (stereo not given)	/	38%	37%	/	/	/
COc1ccc(OCc2cc(C(=O)N(C)Cc3nccn3C)no2)c2ccccc12	7	?	-30%	-19%	22	?
Cc1ccc(CNC(=O)CCC2CCCN(C(=O)c3ccc4c(c3)OCO4)C2)o1 (stereo not given)	12	20%	-8%	1%	13	1%
CCOc1cc(-c2nnc(-c3ccco3)o2)cc(OCC)c1OCC	22*	/	?	7%	+	2%
COc1cc2ccccc2cc1C(=O)N1CCc2ccccc21	/	?	9.3µM*	/	/	/
COc1ccc(C2Sc3nncn3N2Cc2ccc(C#N)cc2)cc1 (stereo not given)	-6	13µM*	-9%	2%	-2	2%
CN(C)CCN(C(=O)c1ccc(S(=O)(=O)N2CCc3ccccc32)cc1)c1nc2ccc(F)cc2s1	16	30%	28%	13%	79*	/
COc1ccc(CCNC(=O)Cn2nc([N+](=O)[O-])c(Br)c2C)cc1OC	-3	?	-27%	5%	-4	3%
CN(C)S(=O)(=O)n1cc(/C=C(\NC(=O)c2ccccc2F)C(=O)N2CCCC2)c2ccccc21	8	-1%	?	-3%	14	9%
CCOc1ccccc1NC(=O)C1CCCN(S(=O)(=O)c2ccc(OC)c(C)c2)C1 (stereo not given)	-3	/	10µM*	?	-20	-12%
Clc1ccc(Oc2cnc3ccccc3n2)cc1	21*	54%	-9%	9%	33*	1%
COc1cc2c(cc1OC)C(c1ccccc1)N(C(=O)CCl)CC2 (stereo not given)	-1	?	?	-4%	-21	4%
Cc1cc(Cl)nc(NC(=O)CSc2ccc(Cl)cc2)n1	/	/	/	-3%	/	/
O=C(NCC(=O)N1CCN(Cc2c(F)cccc2Cl)CC1)c1cccc(Cl)c1	/	-25%	-1%	/	/	/
Cn1cc([N+](=O)[O-])c(C(=O)NC2CCCC2)n1	6	?	6%	0%	-9	5%
O=C(O)c1ccc(N/N=C/c2cn(Cc3ccccc3F)c3ccccc23)cc1	67*	8%	73%	5%	32	-1%
CCOC(=O)c1ccc(NC(=O)c2ccc3c(c2)OCO3)cc1	19*	/	13%	8%	28	0%
CCOC(=O)Cc1csc(NC(=O)CCN2C(=O)c3cccc([N+](=O)[O-])c3C2=O)n1	-5	13µM*	9%	4%	-10	4%
CC1=NN(c2cccc(C(=O)O)c2)C(=O)/C1=C\C=C\c1ccco1	86*	29%	17%	8%	126*	-28%
COc1ccc(Cl)cc1NC(=O)c1nnn(CC(=O)Nc2ccc(C)c(C)c2)c1N	-2	?	17%	11%	11	2%
CN(Cc1cccs1)CC(O)COCc1ccco1 (stereo not given)	3	12%	-15%	1%	1	7%
COC(=O)C1=C(c2ccc(OC(F)(F)F)cc2)C[C@@H]2CC[C@H]1N2C(=O)NCCc1ccccc1	/	?	3.7µM*	/	/	/
Cc1nc2nc(SCC(=O)C(C)(C)C)[nH]c2cc1Br	-2	-23%	17%	-2%	36	-6%
CC1CC[C@@]2(OC1)O[C@@H]1[C@@H](O)[C@H]3C4CC[C@H]5C[C@@H](O[C@@H]6O[C@H](CO)[C@H](O[C@@H]7O[C@H](CO)[C@@H](O)[C@H](O[C@@H]8OC[C@@H](O)[C@H](O)[C@H]8O)[C@H]7O[C@@H]7O[C@H](CO)[C@@H](O)[C@H](O[C@@H]8O[C@H](CO)[C@@H](O)[C@H](O)[C@H]8O)[C@H]7O)[C@H](O)[C@H]6O)[C@H](O)C[C@]5(C)C4CC[C@]3(C)[C@H]1[C@@H]2C (stereo not given in full)	/	/	/	/	/	10%
COC(=O)c1ccc(NC(=O)c2cc3sccc3n2C)cc1	40*	6%	48%	-4%	122*	/
SMILES	Cycloheximide cs	Pf growth 96h	Pf growth 48h	NS1 function inh	Shiga inhibitor	FBPA Giardia inh
COc1ccc(C(=O)CC(=O)C(=O)Nc2ccc(C)c(C)c2)cc1	18*	12%	/	-3%	94*	-20%
O=C1C(=O)N(c2ccccn2)C(c2cccc(F)c2)/C1=C(/O)c1ccccc1 (stereo not given)	0	36%	/	4%	-3	-9%
C=CCOc1ccc(/C=C/C(=O)OCC(=O)Nc2c(C)n(C)n(-c3ccccc3)c2=O)cc1	/	26%	3%	/	/	/
O.O.[Mn].[Mn].[Mn].[OH-].[OH-]	-6	/	/	/	-4	0%
CNC(=O)c1ccc(-c2ccccc2)s1	34*	107%	3%	-69%	69*	-11%
CCOC(=O)c1sc2ncn(CC(=O)N(CC)CC)c(=O)c2c1C	1	?	-3%	-15%	5	-1%
COc1cccc(C(=O)O/N=C(\N)c2ccc([N+](=O)[O-])cc2)c1	33*	39%	47%	-18%	76*	0%
Cc1sc2ncnc(NCC(O)c3ccc([N+](=O)[O-])cc3)c2c1C (stereo not given)	-2	?	9.3µM*	-17%	-8	5%
C=C1c2ccccc2O[C@H](C(=O)OCC)C1OC (mixture of isomers)	-1	/	/	/	i	0%[89.2 µM]
COc1ccc(C2=Nn3c(nnc3-c3ccccc3C)SC2)cc1	-3	/	/	/	-4	2%
Cc1ccc(OCC(=O)NCCO)c(Br)c1	31*	?	128%	-1%	29	3%
COCCCN=Cc1c(C)[nH]n(-c2ccc(Br)c(C)c2)c1=O	49*	353%	253%	-4%	38*	-11%
CC(=O)Nc1ccc(OCC(O)Cn2nc(C)c(C(C)=O)c2C)cc1 (stereo not given)	-5	/	-2%	-1%	-1	-8%
CC1(C(=O)O)CCC(C(=O)Nc2ccccc2O)C1(C)C (stereo not given)	-7	12µM*	/	-4%	-22	3%
CSc1cccc(CNC(=O)C2CCC(=O)N(Cc3cccc(C(F)(F)F)c3)C2)c1 (stereo not given)	22*	-5%	3%	12%	86*	7%
O=C(Nc1ccc2cccnc2c1)c1ccc(Br)cc1	24*	290%	35%	-6%	/	6%
Cc1cc2n(n1)SC(Nc1ccccc1)N2 (stereo not given)	32*	10%	61%	-15%	143	/
Cc1ccc(S(=O)(=O)NCC(=O)N/N=C/c2ccccc2O)cc1	-4	8%	?	-3%	11	4%
COCCNC(=S)N(CCc1c(C)[nH]c2ccc(C)cc12)Cc1cc(OC)c(OC)c(OC)c1	5	9.3µM*	?	-5%	-8	3%
O=S(=O)(c1ccc2c(c1)OCCO2)N1CCC(c2nc3ccc(Cl)cc3[nH]2)CC1	-1	?	12µM*	-71%	6	-3%
Cc1noc(C)c1CC(=O)Nc1ccc2c(c1)OCO2	/	22%	-15%	/	/	/
